In PubChem BioAssay (NCATS) one finds Potency data, which are given here for 12 compounds.

Inconclusive results are not listed. Calls of active or inactive are those of the source. The call rests on the fitted dose curve; in most records, active means well fitted inhibition curve with a large enough effect; inconclusive means small, poorly fitted or top-dose-only effect; inactive means flat fitted curve, though single readings scatter.

For test [1], the target named is Luciferin 4-monooxygenase (Photinus pyralis) (UniProt P08659). The experiment in a line: Biochemical firefly luciferase enzyme assay for NPC (AID 624030).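 Further: purified P. pyralis luciferase at 10 nM with luciferin and ATP substrate; nearly all actives have a fitted effect of over 70% in size.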 Conditions: purified P. pyralis luciferase, luminescence, 5 min; series mostly up to 24.9 µM. The gist of the method: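 Direct inhibition of firefly luciferase enzyme (10 nM final, 50 mM Tris Acetate) assessed by luminescence within 5 minutes. Percent activity scaled between DMSO and PTC124 positive control, with concentration-effect curves classified by fit quality and response.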

For a further test, the system named is CP265. Briefly: qHTS profiling for inhibitors of Plasmodium falciparum proliferation (AID 504749). Further: nearly all actives have a fitted effect of over 60% in size. Further: potency means the concentration at half of the fitted maximal effect. Conditions: P. falciparum in erythrocytes, SYBR Green DNA, 72 h; series mostly up to 12.8 µM. The gist of the method: (§1)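 SYBR Green fluorescence of parasite DNA, read after lysis and overnight dark incubation, measured growth over 72 h in erythrocyte culture at 0.3% parasitemia and 2.5% hematocrit. Data normalised to DMSO and 0.29 uM artemisinin, with plate-drift correction.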
Background: In qHTS, concentration-response curves come from the screen itself.

The test system of a further test is DIV14. Described as above. Conditions: P. falciparum in erythrocytes, SYBR Green DNA, 72 h; series mostly up to 12.8 µM. Put shortly:
as §1

The subject of a further test is DIV17. The description is as above. The conditions noted are these: P. falciparum in erythrocytes, SYBR Green DNA, 72 h; series mostly up to 12.8 µM. Put shortly: as §1
For another test, the system named is DIV30. Described as above. Conditions: P. falciparum in erythrocytes, SYBR Green DNA, 72 h; series mostly up to 12.8 µM. Put shortly: as §1
The next test has as its system HB3. The test is described as above. The conditions noted are these: P. falciparum in erythrocytes, SYBR Green DNA, 72 h; series mostly up to 12.8 µM. Put shortly: as §1
A further test concerns PAD. Described as above. The conditions noted are these: P. falciparum in erythrocytes, SYBR Green DNA, 72 h; series mostly up to 12.8 µM. The gist of the method:
as §1

The next test has as its system TAB113. The test is described as above. Conditions: P. falciparum in erythrocytes, SYBR Green DNA, 72 h; series mostly up to 12.8 µM. The gist of the method: as §1
The next test relates to CP185. The description is as above. Conditions: P. falciparum in erythrocytes, SYBR Green DNA, 72 h; series mostly up to 12.8 µM. The gist of the method: as §1
A further test relates to CP194. The test is described as above. Conditions: P. falciparum in erythrocytes, SYBR Green DNA, 72 h; series mostly up to 12.8 µM. The gist of the method: as §1
For a further test, the system named is CP201. The description is as above. The conditions noted are these: P. falciparum in erythrocytes, SYBR Green DNA, 72 h; series mostly up to 12.8 µM. Put shortly: as §1
The test system of the next test is CP203. The description is as above. The conditions noted are these: P. falciparum in erythrocytes, SYBR Green DNA, 72 h; series mostly up to 12.8 µM. The gist of the method:
as §1

Another test concerns CP268. The description is as above. The conditions noted are these: P. falciparum in erythrocytes, SYBR Green DNA, 72 h; series mostly up to 12.8 µM. Put shortly: as §1
The subject of the next test is CP286. The test is described as above. The conditions noted are these: P. falciparum in erythrocytes, SYBR Green DNA, 72 h; series mostly up to 12.8 µM. The gist of the method: as §1
Another test deals with CP291. The test is described as above. The conditions noted are these: P. falciparum in erythrocytes, SYBR Green DNA, 72 h; series mostly up to 12.8 µM. The gist of the method: as §1
The next test relates to CP325. Described as above. Conditions: P. falciparum in erythrocytes, SYBR Green DNA, 72 h; series mostly up to 12.8 µM. Put shortly: as §1
For the next test, the system named is Dd2. Described as above. Conditions: P. falciparum in erythrocytes, SYBR Green DNA, 72 h; series mostly up to 12.8 µM. Put shortly:
as §1

The next test deals with ICS. The description is as above. The conditions noted are these: P. falciparum in erythrocytes, SYBR Green DNA, 72 h; series mostly up to 12.8 µM. The gist of the method: as §1
The subject of a further test is P93_24. The description is as above. Conditions: P. falciparum in erythrocytes, SYBR Green DNA, 72 h; series mostly up to 12.8 µM. The gist of the method: as §1
In the next test the test system is CP237. The test is described as above. Conditions: P. falciparum in erythrocytes, SYBR Green DNA, 72 h; series mostly up to 12.8 µM. The gist of the method:
as §1

Sequence of Luciferin 4-monooxygenase (Photinus pyralis) (P08659 whole entry, looked up): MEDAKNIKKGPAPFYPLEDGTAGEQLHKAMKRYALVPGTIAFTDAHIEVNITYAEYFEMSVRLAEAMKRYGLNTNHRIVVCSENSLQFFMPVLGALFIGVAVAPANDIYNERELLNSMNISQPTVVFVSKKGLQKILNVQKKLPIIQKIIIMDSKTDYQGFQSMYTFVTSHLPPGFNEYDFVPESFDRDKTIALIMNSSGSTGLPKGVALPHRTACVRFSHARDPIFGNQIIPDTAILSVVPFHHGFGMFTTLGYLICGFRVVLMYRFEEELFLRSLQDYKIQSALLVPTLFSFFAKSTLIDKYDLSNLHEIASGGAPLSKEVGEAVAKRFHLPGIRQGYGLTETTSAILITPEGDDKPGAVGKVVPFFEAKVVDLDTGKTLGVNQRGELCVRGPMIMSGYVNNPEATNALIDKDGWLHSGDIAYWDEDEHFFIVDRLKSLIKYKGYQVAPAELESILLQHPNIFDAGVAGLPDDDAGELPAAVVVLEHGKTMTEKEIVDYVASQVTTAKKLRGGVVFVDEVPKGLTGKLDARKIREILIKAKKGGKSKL

In the case of `CS(=O)(=O)c1ccc([C@H](O)[C@H](CO)NC(=O)C(Cl)Cl)cc1`, the Potency entry (in test [1]; with CP265; with DIV14; with DIV17; with DIV30; in the test on HB3) was “inactive” in each case. Besides, the Potency entry in the test on PAD and in the test with TAB113 was “inactive” in each case.
For `Cc1nccn1C[C@@H]1CCc2c(c3ccccc3n2C)C1=O`, the Potency result in test [1] is “inactive”.
Consider `O=C(Nc1ccccc1)OC[C@H](CN1CCCCC1)OC(=O)Nc1ccccc1`, for which the Potency entry in the test with CP185, with CP194, with CP201, with CP203, with CP265 and in the test with CP268 was “inactive” throughout. Also, the Potency entry in the test with CP286, in the test with CP291, in the test on CP325, in the test on DIV14, in the test with DIV17 and in the test with DIV30 was “inactive” throughout. Also, the Potency entry in the test with Dd2, with HB3, in the test with ICS, in the test on P93_24, with PAD and in the test on TAB113 was “inactive” in each case.
`NS(=O)(=O)c1cc2c(cc1Cl)N[C@@H](C(Cl)Cl)NS2(=O)=O`: the Potency entry (in [1]; in the test with CP185; in the test with CP194; in the test with CP201; in the test with CP203; in the test with CP237) was “inactive” throughout. The Potency result in the test with CP265, in the test with CP268, in the test on CP286, in the test with CP291, in the test on CP325 and with DIV14 was “inactive” throughout. Also, the Potency result with DIV17, in the test with DIV30, in the test on Dd2, in the test on HB3, in the test with ICS and in the test on P93_24 was “inactive” throughout. In addition, the Potency result in the test on PAD and with TAB113 was “inactive” throughout.
In the case of `CC(=O)O[C@]1(C(C)=O)CC[C@@H]2[C@@H]3C=C(C)C4=CC(=O)CC[C@@]4(C)[C@H]3CC[C@]21C`, the Potency result (in [1]; in the test with CP185; in the test on CP194; in the test on CP201; with CP203; in the test on CP237) was “inactive” each time. Further, the Potency entry in the test on CP265, in the test on CP268, in the test with CP286, in the test on CP291, in the test with CP325 and in the test on DIV14 was “inactive” throughout. Also, the Potency entry with DIV17, in the test with DIV30, in the test on Dd2, in the test with HB3, in the test on P93_24 and with PAD was “inactive” each time. In addition, in the test with TAB113, the Potency result was “inactive”.
With `CC(=O)[C@@H]1CC[C@@H]2[C@@H]3C[C@H](C)C4=CC(=O)CC[C@@]4(C)[C@H]3[C@H](O)C[C@]21C`, the Potency result (in test [1]; in the test with CP185; with CP194; in the test with CP201; in the test on CP203; in the test with CP237) was “inactive” in each case. Besides, the Potency result in the test with CP265, in the test with CP268, in the test with CP286, in the test with CP291, in the test on CP325 and in the test on DIV14 was “inactive” throughout. The Potency entry in the test on DIV17, in the test with DIV30, with Dd2, with HB3, in the test with P93_24 and with PAD was “inactive” each time. Also, the Potency entry in the test with TAB113 was “inactive”.
For `C=CC1=C(C(=O)O)N2C(=O)[C@@H](NC(=O)/C(=N\OCC(=O)O)c3csc(N)n3)[C@@H]2SC1`, the Potency result (in [1]; with CP185; with CP194; in the test on CP201; with CP203; in the test on CP237) was “inactive” each time. The Potency result with CP265, with CP286, in the test with CP291, in the test with CP325, with DIV14 and with DIV17 was “inactive” each time. In addition, the Potency entry with DIV30, in the test on Dd2, in the test with HB3, in the test with ICS, in the test with P93_24 and in the test on PAD was “inactive” each time. Moreover, the Potency result in the test on TAB113 was “inactive”.
On to `Cc1ccc(S(=O)(=O)NC(=O)NN2C[C@H]3CCC[C@@H]3C2)cc1`, for which the Potency entry (in test [1]; with CP185; in the test on CP194; with CP201; in the test on CP203; in the test with CP237) was “inactive” in each case. The Potency entry in the test on CP265, in the test on CP268, with CP286, in the test on CP291, in the test on CP325 and with DIV14 was “inactive” throughout. For the same compound, the Potency entry in the test on DIV17, in the test on Dd2, in the test on HB3, with ICS, in the test with P93_24 and in the test with PAD was “inactive” in each case. Besides, the Potency result in the test with TAB113 was “inactive”.
Regarding `CC1(C)O[C@H]2C[C@@H]3[C@H]4CCC5=CC(=O)CC[C@@]5(C)[C@]4(F)[C@@H](O)C[C@@]3(C)[C@@]2(C(=O)CCl)O1`, the Potency entry in [1] is “inactive”. Also, the Potency in the test on CP265 was 3.98 µM (active); in the test with DIV14, 5.1 µM (active); with DIV17, 6.42 µM (active); in the test with DIV30 it was 5.73 µM (active); with ICS, 0.891 µM (active); in the test on P93_24, 3.55 µM (active).
On to `C[C@H]1CC[C@]2(OC1)O[C@@H]1C[C@@H]3[C@@H]4CC[C@H]5C[C@@H](O)CC[C@]5(C)[C@@H]4CC(=O)[C@@]3(C)[C@H]1[C@@H]2C`, for which the Potency entry (in test [1]; with CP185; in the test with CP194; with CP201; with CP203; in the test on CP237) was “inactive” throughout. Further, the Potency result with CP265, with CP268, in the test on CP286, in the test with CP291, in the test with CP325 and in the test with DIV14 was “inactive” each time. In addition, the Potency result with DIV17, with DIV30, in the test on Dd2, in the test with HB3, with ICS and with P93_24 was “inactive” throughout. Further, the Potency entry in the test on PAD and in the test with TAB113 was “inactive” each time.
Regarding `CCCC[C@H](CC)CN1CN(C[C@@H](CC)CCCC)CC(C)(N)C1`, the Potency result (in [1]; with CP185; with CP194; with CP201; in the test on CP203; in the test on CP265) was “inactive” in each case. Further, the Potency entry in the test on CP268, with CP291, in the test on CP325, with DIV14, in the test with DIV17 and in the test with DIV30 was “inactive” throughout. Moreover, the Potency result in the test on Dd2, with HB3, with P93_24, with PAD and in the test with TAB113 was “inactive” each time. Besides, in the test with ICS, the Potency is 4.47 µM (active).
For the compound `CC(C)NC[C@H]1CCc2cc(CO)c([N+](=O)[O-])cc2N1`, the Potency entry (in test [1]; with CP185; in the test with CP194; in the test on CP201; in the test with CP203; in the test on CP237) was “inactive” in each case. The Potency result with CP265, in the test on CP268, in the test on CP286, in the test on CP291, in the test with CP325 and in the test with DIV14 was “inactive” in each case. The Potency result in the test on DIV17, in the test on DIV30, with Dd2, in the test on HB3, with ICS and in the test on P93_24 was “inactive” each time. The Potency result with PAD and in the test on TAB113 was “inactive” throughout.
